PubChem BioAssay (Tox21)
Values joined by “and” are separate entries in the source; they are usually repeats but may differ in a detail not shown here. Equal values may be shown once. Results filed as inconclusive are left out. A call without a number means that no potency is given here. Some compounds were tested as several samples or in several runs, with calls that do not always agree. Active and inactive are the calls of the source. Unless noted, calls come from the whole dose curve.

Legend:
[1] = target: Gonadotropin-releasing hormone receptor (Homo sapiens) (UniProt P30968); assay: Human gonadotropin-releasing hormone receptor (GnRHR) small molecule agonists, calcium flux assay in GnRHR-HEK293 cells (AID 1920063); note: nearly all actives have a fitted effect of over 35% in size
Summary of the method: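 Fluorescence kinetics (480 nm excitation, 540 nm emission; 3 min, 1 s steps) report calcium mobilisation in human GnRHR-HEK293 cells in agonist mode. Dye incubation: 1 h, 37 C.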

[2] = target: KiSS-1 receptor (Homo sapiens) (UniProt Q969F8); assay: Human kisspeptin (KISS1R) small molecule agonists, calcium flux assay in KISS1R-HEK293 cells (AID 1920064; active = well fitted activation curve with a large enough effect in the repeat runs)
Summary of the method: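 Measures KISS1R agonism through calcium-sensitive dye fluorescence in stably transfected HEK293 cells, read for 3 min after pin-tool compound delivery; 15-point titrations in triplicate.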

[3] = p53 small molecule agonists, cell-based qHTS assay with human liver microsomes (AID 1963577)
Summary of the method: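 Compounds act here after metabolic activation: human liver microsomes and NADPH, both at 0.5 mg/mL final, were co-added to p53RE-bla cells. Incubation ran 16 h at 37 C, followed by LiveBLAzer detection.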

[4] = p53 small molecule agonists, cell-based qHTS assay with human liver microsomes: qHTS cell viability counter screen (AID 1963579); note: nearly all actives have a fitted effect of over 45% in size
Summary of the method: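 Cells carrying the p53 response-element beta-lactamase reporter are treated for 16 h at 37 C with test compounds in the presence of human liver microsomes and NADPH (both 0.5 mg/mL final); ATP-based CellTiter-Glo luminescence then reports viability.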

[5] = p53 small molecule agonists, cell-based qHTS assay with rat liver microsomes: qHTS cell viability counter screen (AID 1963580); note: nearly all actives have a fitted effect of over 45% in size; note: potency is the fitted concentration of half-maximal effect
Summary of the method: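 Intracellular ATP, by CellTiter-Glo luminescence, defines viability. HCT-116 p53RE-bla cells, 4,000 per well, were compound-treated in the presence of rat liver microsomes and NADPH for 16 h at 37 C.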

[6] = p53 small molecule agonists, cell-based qHTS assay: qHTS cell viability counter screen (AID 1963581); note: nearly all actives have a fitted effect of over 45% in size
Summary of the method: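 In the same plates used for the p53 bla reporter, HCT-116 cells given compounds for 16 h at 37 C received CellTiter-Glo; luminescence was recorded 30 min later at room temperature.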

[7] = p53 small molecule agonists, cell-based qHTS assay (AID 1963582; active = well fitted activation curve with a large enough effect in the signal ratio in the repeat runs, not every such curve was filed as active; the % refers to the signal ratio)
Summary of the method: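 Compounds are pin-transferred in DMSO onto p53RE-bla cells and incubated 16 h at 37 C. The B/G FRET beta-lactamase substrate is then applied for 2 h at RT and fluorescence recorded.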

[8] = cAMP Responsive Elements (CRE) small molecule antagonists, cell-based qHTS assay (AID 1963591; active = well fitted inhibition curve with a large enough effect in the signal ratio in the repeat runs, not every such curve was filed as active; the % refers to the signal ratio)
Summary of the method: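 Inhibition of NKH477-driven (0.25 uM final) CRE-beta-lactamase signal in HEK293T cells, 3 h compound exposure at 37 °C, detected by FRET substrate fluorescence.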

[9] = target: Beta-2 adrenergic receptor (Homo sapiens) (UniProt P07550); assay: Adrenergic beta2 receptor (ADRB2) small molecule antagonists, cell-based qHTS assay (AID 1963592); note: nearly all actives have a fitted effect of over 50% in size; note: potency is the fitted concentration of half-maximal effect
Summary of the method: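 Cells (CHO, stable ADRB2 overexpression) incubated 18-20hr at 37C; compounds added from DMSO; agonist mix (1nM isoproterenol, 100uM IBMX, 25uM Ro-20-1724) added; 0.5hr RT; d2-cAMP and anti-cAMP-cryptate added; 1hr RT; 665/615 nm read.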

[10] = target: Beta-2 adrenergic receptor (Homo sapiens) (UniProt P07550); assay: Adrenergic beta2 receptor (ADRB2) small molecule agonists, cell-based qHTS assay (AID 1963593);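 note: CHO cells stably overexpressing human ADRB2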
Summary of the method: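 CHO cells stably over-expressing ADRB2 were plated overnight at 37C, then dosed with compounds plus a stimulation mix containing 100uM IBMX and 25uM Ro-20-1724 for 0.5hr at room temperature. cAMP was measured by HTRF competition, 1hr.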

[11] = target: D(2) dopamine receptor (Homo sapiens) (UniProt P14416); assay: Dopamine D2 receptor (DRD2) small molecule agonists, cell-based qHTS assay (AID 1963594); note: nearly all actives have a fitted effect of over 35% in size
Summary of the method: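 cAMP accumulation in DRD2-HEK293 cells measured by HTRF after 1 h detection; compounds added 10 min before NKH477 (200nM […]) forskolin-analogue stimulation, 30 min at room temperature, with Ro20-1724 present at 0.1 mM final.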

[12] = target: D(2) dopamine receptor (Homo sapiens) (UniProt P14416); assay: Dopamine D2 receptor (DRD2) small molecule antagonists, cell-based qHTS assay (AID 1963595; active = well fitted inhibition curve with a large enough effect in the signal ratio in the repeat runs, with a control signal flat; the % refers to the signal ratio)
Summary of the method: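 Antagonist mode in DRD2-HEK293 cells: after compound addition with 0.1 mM Ro20-1724, cells received quinpirole (12 nM) and NKH477 (200 nM) for 30 min at room temperature; HTRF cAMP read after 1 h detection.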

[13] = G protein-coupled receptor (GPCR) small molecule agonists, calcium flux assay: HEK293 wild type cell line counter screen (AID 1920065)
Summary of the method: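 Readout: fluorescence at 480 nm excitation/540 nm emission, sampled at 1 s intervals for 3 min. Cells had been cultured 18 h, then dye-loaded 1 h at 37 C before compound or ATP addition.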

[14] = p53 small molecule agonists, cell-based qHTS assay with rat liver microsomes (AID 1963578)
Summary of the method: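 Read-out is beta-lactamase reporter fluorescence (LiveBLAzer, 2 h, room temperature, dark) in p53RE-bla cells treated 16 h at 37 C with compound, rat liver microsomes and NADPH, both 0.5 mg/mL final.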

[15] = target: 5-hydroxytryptamine receptor 2A (Homo sapiens) (UniProt P28223); assay: 5-hydroxytryptamine receptor 2A (HTR2A) small molecule antagonists, cell-based qHTS assay (AID 1963586); note: nearly all actives have a fitted effect of over 45% in size; note: potency is the fitted concentration of half-maximal effect
Summary of the method: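 Antagonist-mode intracellular calcium assay: DOI (4 nM) added after 5 min compound pre-incubation at room temperature to dye-loaded HTR2A-CHO cells. Fluorescence followed for 3 min, sampled every second.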

[16] = target: 5-hydroxytryptamine receptor 2A (Homo sapiens) (UniProt P28223); assay: 5-hydroxytryptamine receptor 2A (HTR2A) small molecule agonists, cell-based qHTS assay (AID 1963587); note: nearly all actives have a fitted effect of over 30% in size; note: potency is the fitted concentration of half-maximal effect
Summary of the method: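 Kinetic calcium-flux fluorescence (2 min, 1 sec intervals) after compound addition in agonist mode. HTR2A-CHO cells were cultured 18 h, then dye-loaded 1 h at 37 C.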

[17] = target: Muscarinic acetylcholine receptor M1 (Homo sapiens) (UniProt P11229); assay: Cholinergic receptor muscarinic 1 (CHRM1) small molecule antagonists, cell-based qHTS assay (AID 1963588); note: nearly all actives have a fitted effect of over 40% in size; note: potency is the fitted concentration of half-maximal effect
Summary of the method: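 CHRM1-CHO calcium-flux assay, antagonist mode. Cells were seeded 18 h, dye-loaded 1 h at 37 C and given compound for 5 min at RT, then acetylcholine was added at 50nM. FDSS fluorescence was read 3 min; 15 concentrations, three runs.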

[18] = target: Muscarinic acetylcholine receptor M1 (Homo sapiens) (UniProt P11229); assay: Cholinergic receptor muscarinic 1 (CHRM1) small molecule agonists, cell-based qHTS assay (AID 1963589); note: nearly all actives have a fitted effect of over 35% in size; note: potency is the fitted concentration of half-maximal effect
Summary of the method: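 Each compound was tested at 15 concentrations across three independent runs on dye-loaded CHO cells stably expressing human CHRM1, reading intracellular calcium fluorescence kinetically at 1 sec intervals.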

[19] = cAMP Responsive Elements (CRE) small molecule agonists, cell-based qHTS assay (AID 1963590)
Summary of the method: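 Cell line: CRE-bla HEK 293T; medium DMEM/10% dialyzed FBS/0.1 mM NEAA/1 mM pyruvate/25 mM HEPES; 3 h compound exposure; beta-lactamase FRET readout after 2 h substrate loading at RT.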

Chain of Gonadotropin-releasing hormone receptor (Homo sapiens) (P30968 whole entry, looked up): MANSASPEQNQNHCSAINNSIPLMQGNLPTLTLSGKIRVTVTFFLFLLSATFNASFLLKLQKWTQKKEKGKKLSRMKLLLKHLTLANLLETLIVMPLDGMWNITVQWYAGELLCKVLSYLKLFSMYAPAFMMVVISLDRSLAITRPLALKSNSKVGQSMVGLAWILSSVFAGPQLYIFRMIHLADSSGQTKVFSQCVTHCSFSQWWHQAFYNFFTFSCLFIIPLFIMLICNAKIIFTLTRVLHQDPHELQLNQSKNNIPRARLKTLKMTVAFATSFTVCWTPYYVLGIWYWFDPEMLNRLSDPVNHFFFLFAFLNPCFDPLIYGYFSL
Chain of D(2) dopamine receptor (Homo sapiens) (P14416 whole entry, looked up): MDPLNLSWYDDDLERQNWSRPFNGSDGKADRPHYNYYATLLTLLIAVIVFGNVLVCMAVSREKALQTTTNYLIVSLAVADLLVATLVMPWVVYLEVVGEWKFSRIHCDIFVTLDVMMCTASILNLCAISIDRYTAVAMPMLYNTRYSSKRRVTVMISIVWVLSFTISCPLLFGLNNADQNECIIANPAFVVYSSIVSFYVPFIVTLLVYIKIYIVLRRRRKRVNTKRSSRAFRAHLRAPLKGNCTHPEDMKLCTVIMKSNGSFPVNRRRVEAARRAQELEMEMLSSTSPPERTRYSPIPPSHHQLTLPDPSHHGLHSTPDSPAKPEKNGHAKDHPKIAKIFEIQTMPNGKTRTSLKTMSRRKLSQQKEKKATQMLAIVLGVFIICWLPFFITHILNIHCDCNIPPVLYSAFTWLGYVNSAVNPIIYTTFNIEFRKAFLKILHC
Chain of 5-hydroxytryptamine receptor 2A (Homo sapiens) (P28223 whole entry, looked up): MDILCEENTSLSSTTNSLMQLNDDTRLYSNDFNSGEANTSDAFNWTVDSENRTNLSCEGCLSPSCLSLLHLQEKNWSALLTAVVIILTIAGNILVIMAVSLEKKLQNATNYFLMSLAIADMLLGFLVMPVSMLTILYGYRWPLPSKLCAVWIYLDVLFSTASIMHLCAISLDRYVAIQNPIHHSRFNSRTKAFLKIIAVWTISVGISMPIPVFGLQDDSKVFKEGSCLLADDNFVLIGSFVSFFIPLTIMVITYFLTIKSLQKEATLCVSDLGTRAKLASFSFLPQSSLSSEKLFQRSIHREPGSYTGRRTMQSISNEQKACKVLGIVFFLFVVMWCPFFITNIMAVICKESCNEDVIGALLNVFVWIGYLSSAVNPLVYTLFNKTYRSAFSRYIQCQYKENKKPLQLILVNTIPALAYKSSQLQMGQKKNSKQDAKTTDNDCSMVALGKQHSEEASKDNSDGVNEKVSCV
Chain of Muscarinic acetylcholine receptor M1 (Homo sapiens) (P11229 whole entry, looked up): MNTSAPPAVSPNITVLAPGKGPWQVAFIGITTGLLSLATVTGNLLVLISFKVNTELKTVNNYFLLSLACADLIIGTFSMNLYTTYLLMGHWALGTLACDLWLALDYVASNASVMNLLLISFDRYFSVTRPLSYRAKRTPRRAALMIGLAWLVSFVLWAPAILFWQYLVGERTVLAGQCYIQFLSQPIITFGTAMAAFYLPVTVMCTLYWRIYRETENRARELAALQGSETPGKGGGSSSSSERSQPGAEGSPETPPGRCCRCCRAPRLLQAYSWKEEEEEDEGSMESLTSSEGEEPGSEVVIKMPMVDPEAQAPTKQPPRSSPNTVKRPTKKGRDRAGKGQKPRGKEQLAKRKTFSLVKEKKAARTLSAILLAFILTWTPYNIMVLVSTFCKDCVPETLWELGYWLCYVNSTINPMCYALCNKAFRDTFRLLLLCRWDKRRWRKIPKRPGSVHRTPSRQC
Chain of Beta-2 adrenergic receptor (Homo sapiens) (P07550 whole entry, looked up): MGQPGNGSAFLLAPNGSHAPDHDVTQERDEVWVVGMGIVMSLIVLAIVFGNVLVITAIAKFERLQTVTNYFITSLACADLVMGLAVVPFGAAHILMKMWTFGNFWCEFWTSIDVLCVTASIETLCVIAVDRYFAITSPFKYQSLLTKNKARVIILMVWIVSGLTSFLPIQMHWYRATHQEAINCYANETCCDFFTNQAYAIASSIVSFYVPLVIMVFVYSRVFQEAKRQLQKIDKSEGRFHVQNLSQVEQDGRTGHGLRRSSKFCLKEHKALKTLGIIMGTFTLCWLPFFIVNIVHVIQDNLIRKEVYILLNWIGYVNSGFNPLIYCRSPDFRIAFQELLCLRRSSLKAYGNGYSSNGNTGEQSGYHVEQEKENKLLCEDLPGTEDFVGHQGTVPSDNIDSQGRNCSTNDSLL
Chain of KiSS-1 receptor (Homo sapiens) (Q969F8 whole entry, looked up): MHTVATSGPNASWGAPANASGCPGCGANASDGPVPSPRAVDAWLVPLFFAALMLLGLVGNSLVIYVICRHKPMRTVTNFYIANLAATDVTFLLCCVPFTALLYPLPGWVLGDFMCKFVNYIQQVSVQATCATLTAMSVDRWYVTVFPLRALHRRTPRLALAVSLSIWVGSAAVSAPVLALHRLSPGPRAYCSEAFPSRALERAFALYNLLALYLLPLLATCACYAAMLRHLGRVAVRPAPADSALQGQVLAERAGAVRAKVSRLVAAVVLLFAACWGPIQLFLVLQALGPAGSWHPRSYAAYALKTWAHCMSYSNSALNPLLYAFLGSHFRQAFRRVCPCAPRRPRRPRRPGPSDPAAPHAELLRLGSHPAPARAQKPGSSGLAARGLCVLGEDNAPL

Compound	Potency [1]	Potency [2]	Potency [3]	Potency [4]	Potency [5]	Potency [6]	Potency [7]	Potency [8]	Potency [9]	activation [10]	Potency [11]	Potency [12]	Potency [13]	Potency [14]	Potency [15]	Potency [16]	Potency [17]	Potency [18]	Potency [19]	Potency [10]
CN(C)c1nc(N(C)C)nc(N(C)C)n1	inactive	inactive	inactive	inactive	inactive	inactive	inactive	inactive	inactive	17.3% [at 8.39 µM] (inactive)	inactive	inactive								
N#Cc1ccccc1		inactive		inactive	inactive	inactive	inactive	inactive	inactive		inactive	inactive	inactive	inactive	inactive	inactive	inactive	inactive		
c1ccc2[nH]c(-c3cscn3)nc2c1	inactive	inactive			inactive	inactive		inactive	inactive		inactive	inactive							inactive	inactive
C[C@]12C[C@H](O)[C@H]3[C@@H](CCC4=CC(=O)CC[C@@]43C)[C@@H]1CC[C@@H]2C(=O)CO		inactive	inactive		inactive		inactive		inactive		inactive	inactive	inactive	inactive	inactive	inactive	inactive	inactive		inactive
CCCCCCCCCCCCCC[N+](C)(C)C		inactive	inactive		inactive	inactive	inactive		inactive		inactive	inactive		inactive		48.9 µM (active)	941 nM (active) and 818 nM (active)	10.7 µM (active)		inactive
c1ccc(Nc2ccccc2)cc1	inactive	inactive	inactive	inactive	inactive	inactive	inactive		inactive		inactive	inactive			inactive			inactive		
Cc1ncc[nH]1		inactive	inactive	inactive	inactive	inactive		inactive	inactive			inactive	inactive	inactive	inactive	inactive	inactive	inactive		inactive
CS(=O)(=O)OCCCCOS(C)(=O)=O			inactive	inactive	inactive	inactive	inactive	inactive	inactive		inactive	inactive	inactive	inactive					inactive	inactive
OCCOCCN1CCN(C(c2ccccc2)c2ccc(Cl)cc2)CC1 (configuration not stated)	inactive	inactive	inactive	inactive	inactive	inactive	inactive	inactive	inactive and 26.6 µM (active)		inactive	inactive	inactive		1.47 µM (active) and 1.63 µM (active)	inactive	7.38 µM (active)	inactive	inactive	
O=S(=O)(O)NC1CCCCC1	inactive	inactive		inactive	inactive	inactive		inactive	inactive	-21.4% [at 19 µM] (inactive)	inactive	inactive	inactive			inactive	inactive	inactive	inactive	
O=C(O)c1cccc(C(=O)O)c1	inactive	inactive		inactive	inactive			inactive	inactive		inactive	inactive	inactive		inactive	inactive	inactive	inactive		inactive
O=C(O)c1ccccc1	inactive	inactive		inactive	inactive		inactive	inactive	inactive		inactive	inactive	inactive						inactive	inactive
Cc1cc(Cc2ccc(N)c(C)c2)ccc1N	inactive	inactive	inactive	inactive	inactive	inactive	inactive	inactive	inactive		inactive	inactive	inactive		inactive	inactive	inactive	inactive	inactive	inactive
O=[N+]([O-])c1cccc(Cl)c1	inactive		inactive	inactive	inactive	inactive	inactive	inactive	inactive		inactive	inactive	inactive	inactive	inactive	inactive	inactive	inactive	inactive	inactive
Oc1ccc(Cc2ccccc2O)cc1	inactive	inactive	inactive		36.8 µM (active) and inactive	inactive		inactive	inactive			inactive	inactive		inactive	inactive	inactive	inactive	inactive	inactive
Cc1c(N(C)C)c(=O)n(-c2ccccc2)n1C	inactive	inactive		inactive	inactive	inactive		inactive	inactive		inactive	inactive	inactive		inactive	inactive	inactive	inactive		inactive
Cc1ccc(S(=O)(=O)O)cc1	inactive	inactive		inactive	inactive			inactive	inactive			inactive	inactive		inactive	inactive	inactive	inactive	inactive	inactive
